# The sample as a whole holds a higher share of hits than the screen did.
# GALR2 blocker – blocks the human galanin receptor 2; O43603; GALR2-expressing cells, antagonist mode; inhibition, % at 4 µM; hit rate 0.39% among 140,000; AID 828; in the data active = inhibition above about 27%;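 note: cells stimulated with galanin 1-16 at roughly its EC80; 0% = agonist challenge control and 100% = basal control without agonist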
# S1P2 blocker – S1P2 (human) receptor antagonism. O95136. hit rate 0.21% among 97,000. cell-based S1P2 antagonist assay, inhibition at 5 uM. inhibition, % at 5 µM; in the data active = inhibition above about 45%;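 note: CRE beta-lactamase reporter cells expressing human S1P2 stimulated with S1P; 0% = agonist at EC80 alone and 100% = agonist plus reference antagonist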
# Target sequence (O95136 whole entry, looked up): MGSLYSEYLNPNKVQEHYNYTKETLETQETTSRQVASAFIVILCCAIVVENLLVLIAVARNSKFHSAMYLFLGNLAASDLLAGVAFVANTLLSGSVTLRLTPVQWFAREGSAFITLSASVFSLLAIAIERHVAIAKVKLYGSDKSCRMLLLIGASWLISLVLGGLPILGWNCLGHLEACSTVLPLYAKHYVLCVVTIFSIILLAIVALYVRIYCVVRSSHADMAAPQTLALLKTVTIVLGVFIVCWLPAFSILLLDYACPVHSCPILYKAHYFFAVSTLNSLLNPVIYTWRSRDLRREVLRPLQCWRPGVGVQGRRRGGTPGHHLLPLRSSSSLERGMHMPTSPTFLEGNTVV
# GALR2 ag – GALR2 (human) receptor agonism. O43603. GALR2-expressing cells, agonist activation read-out. activation, % (no concentration beside the values). hit rate 0.48% among 140,000. AID 803; in the data active = activation above about 5%, passing the limit was not always enough;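 note: 0% = vehicle buffer wells and 100% = reference agonist at full effect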
# PostGolgi yeast – growth inhibition of a yeast mutant, post-Golgi transport screen. inhibition, % at 10 µM. AID 739. post-Golgi transport phenotypic cell assay. hit rate 0.9% among 98,000;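 note: yeast cells grown in 1536-well plates; yeast grown about 18 h at 30C before absorbance read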
# S1P2 ag – S1P2 (human) receptor agonism. O95136. S1P2-expressing cell line, agonist reporter read-out. activation, % at 4.5 µM. hit rate 0.46% among 97,000; in the data active = activation above about 16%;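 note: 0% = vehicle low control and 100% = maximal reference agonist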
# PostGolgi ctrl – yeast control strain growth, post-Golgi counter-screen | efflux-deficient yeast background strain, growth absorbance A615, 16 h | inhibition, % at 10 µM | hit rate 5% among 98,000 | AID 738
# * marks the source's active call; other numbers are inactive results; / = no result given. Cut-off read from the data, not from the text of the source, unless noted: active = inhibition above about 30%; inactive = the rest.
SMILES,GALR2 blocker,S1P2 blocker,GALR2 ag,PostGolgi yeast,S1P2 ag,PostGolgi ctrl
CCCn1c(SCC(=O)NC(C)C23CC4CC(CC(C4)C2)C3)n[nH]c1=O (configuration not stated),-5,6,-2,-2,-5,38*
CC(=O)Nc1nc(-c2cccs2)cs1,-5,3,-2,6,-1,1
CCCCCCCCCCCCCCCC[n+]1cccc2ccccc21,11,/,-2,/,/,/
O=C(CCC(=O)OCC(=O)c1ccc(F)cc1)NC1CCCCC1,-19,-4,-2,40*,-1,4
Cc1cc(Br)ccc1NC(=O)CN1C(=O)C2C3CC(c4ccccc4)C(C3)C2C1=O (configuration not stated),3,17,-1,2,-7,53*
COc1ccc(C)cc1NC(=O)C(Sc1nnc(-c2ccncc2)n1-c1ccc(Cl)cc1)c1ccccc1 (configuration not stated),4,/,-1,/,/,/
CNc1cc(CSC)nc(SCc2ccc(Cl)cc2Cl)n1,-7,4,-1,-10,-4,39*
c1ccc(-c2nc(-c3cccnc3)n[nH]2)cc1,12,/,-2,/,/,/
COc1cccc(-c2cc(C(F)(F)F)nc(-n3cc(Cl)cn3)n2)c1,-24,-15,-2,17,-4,10
O=C(c1cc(-c2ccccn2)nc2ccc(Br)cc12)N1CCc2ccccc2C1,20,5,-1,30,-7,71*
Cn1c(=O)c2nc(-c3ccccc3)oc2c2ccccc21,11,4,0,9,0,61*
O=C(COc1ccccc1)N1CCN(c2nnc(-c3ccccc3)c3ccccc23)CC1,-10,20,0,3,-8,18
Cc1ccc(C)c(N2CCN(C(=O)c3csc4ccccc34)CC2)c1,-8,/,-1,/,/,/
Cc1cc(C)n(-c2nc3ccccc3n3nnnc23)n1,10,/,-2,5,/,34*
COc1ccc(-c2[nH]ncc2/C=C(/C#N)C(=O)NC2CCCCCC2)cc1,-3,-10,0,10,-7,50*
COc1ccccc1N1CCN(C(=O)c2c(C)cc(=O)oc2C)CC1,3,0,-1,11,-8,-1
O=C(/C=C/c1ccc(Cl)cc1)N1CCN(c2ccc(Cl)cc2[N+](=O)[O-])CC1,-3,27,-1,-14,-3,93*
Cc1ccc(C(=O)OC2OC(=O)C(Cl)=C2N2CCOCC2)cc1 (configuration not stated),1,/,-1,/,/,/
O=S(=O)(Nc1ccc(O)c(Sc2nc3ccccc3s2)c1)c1ccc(Cl)cc1,-8,12,-1,37*,-10,28
CCn1c(O)c(C=NCc2cccs2)c(=O)n(CC)c1=S,3,-17,-1,18,-2,57*
COc1cc(C(=O)NCC(=O)N/N=C(/C)c2cccs2)cc(OC)c1OC,4,/,-1,/,/,/
O=C(Cn1nnc(-c2ccccc2Cl)n1)NCc1ccc2c(c1)OCO2,-14,1,-2,-5,-3,5
CCc1ccc2c(CN3CCN(S(=O)(=O)c4ccc5c(c4)OCCO5)CC3)cc(=O)oc2c1,-11,1,-3,5,-4,33*
Cc1ccc(S(=O)(=O)n2c3ccc(F)cc3c3nc(C)sc32)cc1,-2,/,1,/,/,/
CC(C)OC(=O)c1cc2ccccc2[nH]1,0,-23,-2,/,-5,/
SMILES,GALR2 blocker,S1P2 blocker,GALR2 ag,PostGolgi yeast,S1P2 ag,PostGolgi ctrl
CC(C)NC(=S)N/N=C1\CCCCC1C1CCCCC1 (configuration not stated),10,-4,-1,-5,-8,30*
COc1ccccc1N1CCN(C(=O)CN(c2ccccc2OC)S(=O)(=O)c2ccccc2)CC1,-6,-1,2,-17,-2,4
O=C(c1nn(Cc2ccccc2)c(=O)c2ccccc12)N1CCc2ccccc2C1,-7,3,0,-6,-3,57*
O=C(COC(=O)CC12CC3CC(CC(C3)C1)C2)Nc1ncc(Cl)cc1Cl,6,-4,-2,-3,-4,37*
O=C(OCn1nnc2ccccc2c1=O)c1cn(-c2ccccc2)nc1-c1cccnc1,-7,-19,-2,34*,0,4
CNC(=O)C1CC(=O)N(CCCc2ccccc2)C(=Nc2ccccc2)S1 (configuration not stated),-24,-10,-1,-2,-1,14
Cc1ccc(-c2nnc(SCC(=O)NNC(=O)COc3cccc4ccccc34)n2C)cc1,6,/,-1,/,/,/
N#Cc1cn(-c2ccccc2)nc1-c1cc2ccccc2oc1=O,1,12,0,36*,1,-2
c1ccc(Cn2c(CNc3nc4ccccc4n3CCN3CCOCC3)nc3ccccc32)cc1,-7,-9,-1,5,10,8
COc1ccc(NC(=O)c2cc3cc(OC)ccc3oc2=N)cc1,5,/,0,73*,/,77*
Cc1ccc(-n2ncc3c(N4CCN(c5ccccc5)CC4)ncnc32)c(C)c1,8,60*,0,-2,-4,17
CSc1nc(C)cc(-n2ccc(=O)[nH]c2=O)n1,1,/,-1,11,/,11
Nc1nc(Br)c2c(F)cccc2c1-c1ccc(F)cc1,5,-12,7,13,22*,26
O=C(O)Cn1c(SCCOc2ccccc2F)nc2ccccc21,4,13,-1,31*,-1,-1
CC(C)n1c(C(=O)OCC(=O)NCc2ccc3c(c2)OCO3)cc2sccc21,13,6,-2,0,-7,37*
Cn1c(=O)c2c(nc(N3CCCCCC3)n2Cc2cccc3ccccc23)n(C)c1=O,14,/,3,8,/,62*
CCCCC(=O)Nc1nc2ccc3nc(C)sc3c2s1,-20,-44,-1,1,1,45*
O=C1C2CSCN2C(=O)CN1CCCN1CCN(C(c2ccccc2)c2ccccc2)CC1 (configuration not stated),-4,/,0,/,/,/
O=C(Cc1ccc(Cl)cc1)Nc1ccc(N2CCN(C(=O)c3ccco3)CC2)cc1,5,-2,-2,-4,-4,43*
CCOC(=O)C(=O)c1cn(C2OCC(OC(C)=O)C(OC(C)=O)C2OC(C)=O)c2ccccc12 (configuration not stated),6,/,0,/,/,/
CC(=O)n1cc(Nc2ccccc2C(=O)O)c2ccccc21,11,9,-3,7,-2,20
Cc1ccc(-n2[nH]c(C)c(C=Nc3ccc(S(=O)(=O)N4CCOCC4)cc3)c2=O)c(C)c1,5,/,0,/,/,/
COc1ccc2c(C)nc(Nc3nc(C)c(C)c(=O)[nH]3)nc2c1,-6,-19,-2,-7,14,66*
O=[N+]([O-])/C=C/c1cn(Cc2ccccc2)c2ccccc12,11,5,1,-1,-3,43*
O=C(Nc1ccccc1C(=O)OCC(=O)N1CCc2ccccc2C1)c1ccco1,-4,-3,-1,1,-1,32*
CCn1c(=NC(=O)c2ccc(N3C(=O)CCC3=O)cc2)sc2c(OC)ccc(OC)c21,-3,-25,0,37*,-2,16
Cc1ccc(C)c(C(=O)N(Cc2nc(-c3ccc(Cl)cc3)no2)C(C)C)c1,-1,-15,-4,-1,-4,32*
NNC(=O)c1cc(Br)cs1,4,/,-1,/,/,/
CCOC(=O)c1c(C)nc2c(c1-c1cc(OC)ccc1OC)C(=O)c1ccccc1-2,3,-23,-2,-11,5,4

# Source: PubChem BioAssay (several laboratories)
